Assay outcomes deposited in PubChem BioAssay by several laboratories.
Compounds with a hit are over-represented: about 1.4% of the library has one in this group of screens.
3CLpro inhibitor – SARS-CoV 3CLpro protease inhibition. P0C6X7. inhibition, % at 6 µM. recombinant SARS-CoV 3CLpro, quenched FRET peptide cleavage. 0.14% of 290,000 active; in the data active means inhibition above about 12%
PrP UTR inh – suppresses PrP 5' UTR mRNA reporter expression. 0.35% of 340,000 active. inhibition, % (concentration not given with the values). cell-based PrP 5' UTR mRNA reporter, plate reader; in the data active means inhibition above about 52%
Mtb hypoxia inh – reduces hypoxia-regulated biosensor signal in M. tuberculosis; M. tuberculosis hypoxia-regulated fluorescent reporter, fluorescence; fluorescence inhibition, % (no concentration beside the values); 0.1% of 300,000 active; AID 1159583; in the data active means fluorescence inhibition mostly above about 23%, no sharp cut-off; inactive means mostly below about 17%
RecA intein inh – inhibitors of M. tuberculosis RecA intein splicing; P9WHJ3; AID 2221; inhibition, % (concentration not given with the values); 0.75% of 290,000 active; cell-free RecA intein splicing, fluorescence; in the data active means inhibition above about 30%
PrPC TRFRET – reduces human prion protein on the cell surface; inhibition, % at 13.8 µM; cell surface PrPC, TR-FRET read-out; 0.43% of 370,000 active; in the data active means inhibition above about 24%
BJeLR viability – kills HRASV12-expressing BJeLR cells; 0.17% of 300,000 active; inhibition, % (concentration not given with the values); AID 1554; BJeLR (HRASV12) viability, CellTiter-Glo ATP luminescence, 48 h; in the data active means inhibition above about 50%
PrPC TRFRET cf – confirmation of inhibitors of cell surface human prion protein. 65% of 1,500 active. cell surface PrPC level, TR-FRET. inhibition, % at 13.8 µM. shares compounds with PrPC TRFRET; in the data active means inhibition above about 25%
LD9 cytotox – LD9 cell cytotoxicity, PrPc inhibitor counter-screen; LD9 cells cytotoxicity, luminescence viability; shares compounds with PrPC TRFRET; inhibition, % at 13.8 µM; 29% of 1,500 active; AID 743201; in the data active means inhibition above about 9.5%
Numbers stand for hits; n = inactive; x = no result shown.

SMILES	3CLpro inhibitor	PrP UTR inh	Mtb hypoxia inh	RecA intein inh	PrPC TRFRET	BJeLR viability	PrPC TRFRET cf	LD9 cytotox
Cc1ccc(S(=O)(=O)N2C(c3cccs3)CC=C(C(=O)O)C2c2ccc(F)cc2)cc1 (stereo not given)	x	x	n	x	x	x	x	x
COCCn1c(C)cc(C(=O)COC(=O)c2cc3c(s2)CCC3)c1C	n	n	n	n	n	n	x	x
CCOC(=O)C(C)Sc1nc(-c2cccs2)ccc1C#N (stereo not given)	n	n	n	n	27.6	n	42.9	n
Cc1sc2ncnc(Sc3ccccc3C(=O)Nc3ccc(Br)cc3)c2c1C	n	n	n	n	25.2	n	30.6	n
CCCCCCCCCCCCCCCC[n+]1ccccc1	x	n	n	x	28	x	39	36
COc1cc(C(=O)NNC(=O)c2cc(-c3ccccc3)n[nH]2)cc(OC)c1C	x	n	x	x	26	x	n	n
O=c1[nH]c(=O)n(C2CCCCCC2)c(O)c1C=NCc1ccc(F)cc1	n	n	x	n	n	n	x	x
S=c1[nH]nc(-c2ccco2)n1N=Cc1ccc(Cl)cc1Cl	x	x	n	x	x	x	x	x
N#CCCSc1ncnc2c1oc1ccccc12	n	n	n	n	55.2	n	46.9	n
O=C(O)c1ccccc1C(=O)c1cccc2c(Br)cccc12	x	n	n	x	60	x	91	n
CCOc1cc(C=NNC(=O)c2ccc(N(C)S(=O)(=O)c3ccccc3)cc2)ccc1OC	x	x	n	x	x	x	x	x
CN1CC2C3C(=O)N(Cc4ccccc4)C(=O)C3[C@](Cc3ccccc3)(C1=O)N2C(=O)c1ccc(C(F)(F)F)cc1 (stereo not given in full)	x	x	n	x	x	x	x	x
CC(C)Oc1ccc(CNC(=O)c2ccc3c(c2)N(C)CCS3)cc1	n	n	n	n	25.4	n	44.1	n
O=C(c1ccc(C(F)(F)F)cc1)C1CCCN(Cc2ccncc2)C1 (stereo not given)	n	n	n	n	29	n	n	12
COc1ccc(C(N)=NOC(=O)c2ccc(C)c([N+](=O)[O-])c2)cc1	x	x	n	x	x	x	x	x
Cc1cccc(NC(=O)CSc2nc(C3CC3)nc3ccccc23)c1	n	n	n	n	29.9	n	27.6	n
CCCCOC(=O)NN=C/C=C/c1ccccc1	x	x	n	x	x	x	x	x
CC(=NNc1ncc(Cl)cc1Cl)c1ccc(OC(F)F)cc1	x	x	n	x	x	x	x	x
Oc1c(CN2CCCCC2)cc(Br)c2cccnc12	n	n	n	n	31.9	n	n	16.1
CN1c2ccccc2C(C)(C)[C@]12C=Cc1cc(O)ccc1O2	n	n	n	x	n	n	x	x
COc1ccc(Cl)cc1C(=O)CSc1nnnn1C1CCCC1	n	n	n	x	n	x	x	x
CCN1CCN(Cc2ccc(NC(=O)c3ccc(C)c(NC(=O)c4nccn4C)c3)cc2C(F)(F)F)CC1	x	n	n	n	n	n	x	x
Fc1ccccc1COc1ccc(Br)cc1CNCc1ccncc1	n	n	n	n	24.8	n	n	16.9
COc1ccc(S(=O)(=O)NCc2ccc3c(c2)cc(C)n3C)cc1	n	n	n	n	38	n	41	n
CN1CCN(C2=C(Cl)C(=O)N(c3cccc(Cl)c3)C2=O)CC1	n	n	n	n	n	n	x	x
O=C(Nc1ccc(Br)c2ccccc12)c1ccc2ccccc2c1O	n	n	x	n	35.3	n	64.2	20.7
Cc1cccc(NS(=O)(=O)c2cc(C(=O)NCc3ccccn3)ccc2C)c1	n	n	n	n	n	n	x	x
COCc1cc(=O)[nH]c(Nc2nc3ccc(C)cc3o2)n1	n	n	n	n	31.6	n	n	47.7
CN1CCN(NC(=O)c2cc(-c3ccc(Br)s3)nc3ccccc23)CC1	n	n	n	n	n	n	x	x
